High-throughput results as filed in PubChem BioAssay.
The sample as a whole holds a higher share of hits than the screen did.
Methyltransferases: Primary Screen for Target Class Profiling of Small Molecule Inhibitors of Methyltransferases; purified enzyme, MTase-Glo SAH luminescence; active compounds read low; calls only at 40 µM; 25,000 tested, 3.9% active; call rule not given here
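Each enzyme was assayed with SAM and its substrate. SAH formation detected by MTase-Glo luminescence; single-point 40 uM screen[…].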
* hit, by the source's call; i = inactive; + = active, no number; ! = not active in a repeat. % is set by controls: 0 for no effect and ±100 for the full control effect.

SMILES	Methyltransferases
CSc1ccc(CCNC(=O)C(C)n2ccc3cc(S(=O)(=O)N4CCCC4)ccc32)cc1 (stereo not drawn)	i
COc1ccc(N2C(=O)c3cc4ccccc4n3CC2(C)C(=O)NC2CCCC2)cc1 (stereo not drawn)	i
CC1(C(=O)NC2CCCCCC2)Cn2c(c(-n3cccc3)c3cc(F)ccc32)C(=O)N1Cc1ccccc1 (stereo not drawn)	i
C=CCn1c(=O)c2ccc(C(=O)NC(C)C)cc2n2c(=O)n(CC(=O)Nc3cc(C)ccc3C)nc12	i
CCCCNc1nc2c(S(=O)(=O)c3ccc(C)cc3)nnn2c2ccccc12	i
CN(C)S(=O)(=O)N1CCc2c(nc3cc(-c4ccccc4)[nH]n3c2=O)C1	i
CCC1CCCCN1CCCN1C(=O)c2cc3sccc3n2CC1(C)C(=O)NC1CCCCCC1 (stereo not drawn)	i
CCCn1c(=O)c2ccc(C(=O)NCC(C)C)cc2n2c(=O)n(Cc3cccc(C)c3)nc12	i
CC(C)CCNC(=O)C1(C)Cn2nc(C(=O)N3CCN(c4ccccc4F)CC3)cc2C(=O)N1C (stereo not drawn)	i
CCCOc1ccc(CN2C(=O)c3cc4ccccc4n3CC2(C)C(=O)NC2CCCCC2)cc1 (stereo not drawn)	i
COc1ccc(OC)c(S(=O)(=O)N2CCC(N3C[C@H](OC)[C@@H]3c3ccncc3)CC2)c1	i
CCc1cc2c(cc3n2CC(C)(C(=O)NC2CCCCCC2)N(Cc2ccco2)C3=O)s1 (stereo not drawn)	i
CCN(CC)CCNC(=O)CCc1nnc2n(Cc3ccccc3)c(=O)c3ccccc3n12	i
OC[C@H]1O[C@@H](OCCc2ccccc2)[C@H](O[C@@H]2OC[C@@H](O)[C@H](O)[C@H]2O)[C@@H](O)[C@@H]1O	+
CCN1C(=O)c2cc(C(=O)NC3CCN(Cc4ccccc4)CC3)nn2CC1(C)C(=O)NC1CCCC1 (stereo not drawn)	i
COc1ccc(C2c3cccn3-c3sc4c(c3CN2C(=O)NCc2cccc(OC)c2)CCCC4)cc1 (stereo not drawn)	i
O=C(Cn1ccc2cc(S(=O)(=O)N3CCCCC3)ccc21)NCc1ccc(F)cc1	i
CCCCNC(=O)CCc1nnc2n(CCc3ccccc3)c(=O)c3ccccc3n12	i
CCCn1c(=O)c2ccc(C(=O)NCC(C)C)cc2n2c(=O)n(CC(=O)c3ccccc3)nc12	i
CCC(C)NC(=O)c1ccc2c(=O)n(C)c3nnc(SCC(=O)c4ccc(C)cc4C)n3c2c1 (stereo not drawn)	i
COc1cc(Br)c(Nc2nc(-c3c(C)nc4ncccn34)cs2)c(Br)c1	i
CCCn1c(=O)c2cc(F)ccc2n2c(SCc3ccccc3Cl)nnc12	i
CC(C)(O)C(=O)N1CCN(c2ccc(C(F)(F)F)c(C3=C(c4c[nH]c5ccccc45)C(=O)NC3=O)c2)CC1	+
Cc1ccc(-c2n[nH]n3c2nc(=O)c2ccc(C(=O)NC4CCCCC4)cc23)cc1	i
O=C(NCc1ccc2c(c1)OCO2)c1sc(=S)n2c1[nH]c(=O)c1ccc(Cl)cc12	+
SMILES	Methyltransferases
COc1ccc(OC)c2c1cc1n2CC(C)(C(=O)NC2CCCC2)N(Cc2ccco2)C1=O (stereo not drawn)	i
Cc1cccc(Nc2nc(-c3ccncc3)cs2)c1	+
CC1(C(=O)NC2CCCCC2)Cn2c(cc3occc32)C(=O)N1CCc1ccccc1 (stereo not drawn)	i
CC(C)CCn1c(=O)c2ccccc2n2c(CCC(=O)NCc3ccc(F)cc3)nnc12	i
CC(CN1C(=O)c2cc3sccc3n2CC1(C)C(=O)NC1CCCCCC1)c1ccccc1 (stereo not drawn)	i
CC[C@H](C)C(=O)O[C@H]1CCC=C2C=C[C@H](C)[C@H](CC[C@@H]3C[C@@H](O)CC(=O)O3)[C@H]21	+
Cc1cnc(Nc2cccc(CN3CCOCC3)c2)nc1Nc1cccc(S(=O)(=O)NC(C)(C)C)c1	i
COc1cc(C(=O)OC[C@H]2O[C@@H](OC(C)(C)C(=O)O)[C@H](O)[C@@H](O)[C@@H]2O)cc(OC)c1O	i
COc1cccc(CNC(=O)Cn2nc3ccc(SCc4ccc(Cl)cc4)nn3c2=O)c1	i
COc1ccc(CNC(=O)CCCc2nnc3n4nc(C)nc4c4ccccc4n23)cc1	i
Cn1cc(-c2cnn3c(N)c(Br)c(C4CCCNC4)nc23)cn1 (stereo not drawn)	+
CC1=C(C(=O)OCc2ccccc2)C(c2ccc(-c3ccccc3)cc2)NC(=O)N1CCCCCC(=O)O (stereo not drawn)	+
Clc1ccc(-c2csc(NN=C3CCCC3)n2)cc1	+!
CCC(C)NC(=O)c1ccc2c(=O)n(CCC(C)C)c3nn(CC(=O)Nc4ccc(C)cc4)c(=O)n3c2c1 (stereo not drawn)	i
O=C(O)c1cc(-c2cccc(CO)c2)cc(S(=O)(=O)NC2CCCC2)c1	i
CN(Cc1cccs1)c1ncnc2ccc(-c3ccc4c(c3)OCO4)cc12	+
CCN1C(=O)c2cc(C(=O)NCc3ccccc3F)nn2CC1(C)C(=O)NC1CCCC1 (stereo not drawn)	i
CC(C)OCCCn1c(=O)c2ccccc2n2c(SCc3cccc(Cl)c3)nnc12	i
O=C(CCCc1nnc2n3nc(-c4ccccc4)nc3c3ccccc3n12)NCCN1CCCC1	+
CC(=O)Nc1c2n(c3ccc(F)cc13)CC(C)(C(=O)NC1CCCC1)N(Cc1cccnc1)C2=O (stereo not drawn)	i
COC(=O)C12C(=O)C(C)=C(O)C1(C)C(C)=CC1C34CCC(OC3=O)C(C)(C)C4CCC12C (stereo not drawn)	i
CCCn1c(=O)c2ccc(C(=O)NC(C)CC)cc2n2c(=O)n(Cc3ccccc3C)nc12 (stereo not drawn)	i
COc1ccccc1OCCNCC(O)CCOc1cccc2[nH]c3ccccc3c12 (stereo not drawn)	+
O=C(Cn1ccc2cc(S(=O)(=O)N3CCCC3)ccc21)NCc1cccc(Br)c1	i
CC(C)Cn1c(=O)c2ccc(C(=O)NC3CCCC3)cc2n2c(=O)n(Cc3ccc(F)cc3)nc12	i
SMILES	Methyltransferases
COc1ccc(OC)c(CCNC(=O)C(C)n2ccc3cc(S(=O)(=O)N4CCCC4)ccc32)c1 (stereo not drawn)	i
CCC(C)NC(=O)c1ccc2c(=O)n(C(C)C)c3nn(CC(=O)Nc4ccccc4)c(=O)n3c2c1 (stereo not drawn)	i
C[C@]12C[C@@H](O)[C@@H]3C[C@@]1(O[C@@H]1O[C@H](CO)[C@@H](O)[C@H](O)[C@H]1O)[C@]3(COC(=O)c1ccccc1)C(=O)O2	+
CCCC1c2ccc(C)n2CCN1C(=O)Nc1cc(Cl)ccc1C(=O)OC (stereo not drawn)	i
COc1cccc(N2CCN(C(=O)CCC[C@@H]3[C@H]4CCCN5CCC[C@@H](CN3C)[C@@H]45)CC2)c1	i
CCCCNC(=O)C(C)n1ccc2cc(S(=O)(=O)N3CCCC3)ccc21 (stereo not drawn)	i
Cc1ccn(-c2cc(Cl)ccc2[C@@H](Oc2cc(-c3ccc(C[C@H](N)C(=O)O)cc3)nc(N)n2)C(F)(F)F)n1	+
